A selection: hits, their analogues and other compounds. The true share with any hit is near 7.6%.
KB-3-1 cytotox: KB-3-1 parental cell cytotoxicity; Potency, µM (top dose mostly 46.1 µM), most hits filed as cytotoxic; KB-3-1 viability, CellTiter-Glo ATP luminescence, 72 h; 1.4% of 400,000 active; note: potency is the fitted concentration of half-maximal effect; % is set by controls: 0 for no effect and ±100 for the full control effect; nearly all actives have a fitted effect of over 60% in size
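KB-3-1 parental drug-naive adenocarcinoma cells in DMEM/10% FBS, incubated 72 h at 37 C with pin-transferred compounds across a concentration series. Viability by CellTiter-Glo luminescence; concentration-response curves fitted after normalization.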
KCNH2 WT inh: KCNH2 (human, wildtype) channel inhibition | U2OS, BacMam KCNH2, thallium flux FluxOr; hits give low values | AID 720551 | 0.37% of 340,000 active | activity change, % at 1.84 µM | Q12809;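 active = maximum activity change below -70%; inconclusive = maximum activity change between -70% and -50%; inactive = maximum activity change above -50%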; note: % is set by controls: 0 for no effect and ±100 for the full control effect
Target sequence (Q12809 whole entry, looked up): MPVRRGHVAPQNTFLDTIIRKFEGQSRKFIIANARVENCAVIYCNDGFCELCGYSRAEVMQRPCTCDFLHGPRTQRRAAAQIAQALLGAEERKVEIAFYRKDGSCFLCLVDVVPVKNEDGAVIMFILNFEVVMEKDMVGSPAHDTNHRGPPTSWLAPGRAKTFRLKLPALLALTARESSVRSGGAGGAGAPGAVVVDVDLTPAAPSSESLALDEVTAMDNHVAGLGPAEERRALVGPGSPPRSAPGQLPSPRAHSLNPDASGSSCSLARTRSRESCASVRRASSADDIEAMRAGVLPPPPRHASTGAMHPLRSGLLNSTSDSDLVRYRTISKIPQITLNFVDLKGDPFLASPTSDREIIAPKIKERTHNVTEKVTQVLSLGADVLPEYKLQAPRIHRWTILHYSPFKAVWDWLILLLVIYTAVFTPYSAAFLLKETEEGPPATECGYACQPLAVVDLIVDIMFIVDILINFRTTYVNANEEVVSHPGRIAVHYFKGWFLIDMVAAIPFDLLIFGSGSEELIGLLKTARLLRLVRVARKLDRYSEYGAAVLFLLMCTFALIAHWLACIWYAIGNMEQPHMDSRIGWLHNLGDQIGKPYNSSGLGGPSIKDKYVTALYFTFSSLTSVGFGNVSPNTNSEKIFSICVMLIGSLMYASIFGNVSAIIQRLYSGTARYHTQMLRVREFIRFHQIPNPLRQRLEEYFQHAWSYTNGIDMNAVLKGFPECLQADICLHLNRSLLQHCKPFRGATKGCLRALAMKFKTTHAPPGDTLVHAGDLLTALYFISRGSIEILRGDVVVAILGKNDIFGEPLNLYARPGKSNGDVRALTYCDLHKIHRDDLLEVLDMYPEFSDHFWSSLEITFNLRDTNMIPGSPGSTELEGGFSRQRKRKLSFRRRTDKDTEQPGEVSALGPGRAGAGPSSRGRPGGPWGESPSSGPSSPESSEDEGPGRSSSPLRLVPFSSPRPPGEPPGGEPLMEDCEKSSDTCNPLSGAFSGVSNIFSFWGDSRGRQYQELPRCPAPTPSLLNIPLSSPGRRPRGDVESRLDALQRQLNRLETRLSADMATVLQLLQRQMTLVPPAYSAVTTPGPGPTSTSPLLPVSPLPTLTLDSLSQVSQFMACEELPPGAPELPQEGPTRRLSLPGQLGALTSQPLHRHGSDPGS
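U2OS cells transduced with wild-type KCNH2 virus are loaded with FluxOr dye for 45 min, and thallium flux is measured in kinetic reads before and after stimulation buffer. Rate constants are normalized to DMSO controls.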
MCF10A rereplic: induces DNA re-replication in MCF 10a normal breast cells | Potency, µM (doses to about 46.1 µM), for inactives: at the top dose activity, positive = re-replication, usual class: activators | 2.9% of 350,000 active | MCF 10A DNA re-replication, Hoechst nuclear intensity, 48 h; note: potency is the fitted concentration of half-maximal effect; % of control where 0% means no effect; nearly all actives have a fitted effect of over 50% in size
KCNH2 3.1 block: KCNH2 3.1 (human) potassium channel inhibition | 0.95% of 340,000 active | activity change, % (tested at about 1.8 µM) | U2OS KCNH2 3.1, thallium flux FluxOr; hits give low values;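 active = maximum activity change below -70%; inconclusive = maximum activity change from -70% to -50%; inactive = maximum activity change above -50%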;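 note: thallium influx rate constant from kinetic fluorescence after stimulation buffer; % is set by controls: 0 for no effect and ±100 for the full control effect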
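We transduce U2OS cells with the mutant 3.1 virus, culture them overnight, load FluxOr with Red40 quencher for 45 min, then add stimulation buffer and read kinetically for 2 min to derive a normalized rate constant.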
SW480 rerep: induces DNA re-replication in SW480 colon adenocarcinoma cells; 1.8% of 340,000 active; Potency, µM (top dose mostly 46.1 µM), for inactives: top-dose re-replication activation, usual class: activators; SW480 DNA re-replication, Hoechst DNA content imaging, 48 h; note: potency is the fitted concentration of half-maximal effect; % of control where 0% means no effect; nearly all actives have a fitted effect of over 55% in size
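Image-based DNA-content assay: after two days of treatment, nuclei were labelled with the DNA dye Hoechst and imaged, and hits were compounds raising the count of nuclei showing high fluorescence intensity.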
KB-V1 MDR tox: kills drug-selected multidrug resistant KB-V1 cells; KB-V1 MDR cells viability, CellTiter-Glo, 72 h; AID 1347076; Potency, µM (doses to about 46.1 µM), usual class: cytotoxic; 3.4% of 400,000 active; note: potency is the fitted concentration of half-maximal effect; % is set by controls: 0 for no effect and ±100 for the full control effect; nearly all actives have a fitted effect of over 60% in size
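KB-V1, DMEM (no phenol red) + 10% FBS; cpd pin-transferred, titration series; 72 h, 37 degrees C; CellTiter-Glo, luminescence. Data normalized, curve-fit.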
An asterisk follows results filed as active; i = inactive; u = inconclusive; x = no result shown; [ ] = remark or other dose. Unless noted, calls come from the whole dose curve; as a rule, active = well fitted curve in the direction sought with a large enough effect; inconclusive = small, poorly fitted or top-dose-only effect, or another doubt; inactive = no such curve, though single readings can be large; an effect the other way counts as inactive or inconclusive.

SMILES	KB-3-1 cytotox	KCNH2 WT inh	MCF10A rereplic	KCNH2 3.1 block	SW480 rerep	KB-V1 MDR tox
O=C(/C(=N\Nc1ccccc1)Sc1nnnn1-c1ccccc1)c1ccccc1	i	-1.9	-25.6%	32.1	-122.7%	u
COc1cc(S(=O)(=O)Nc2ccccc2N2CCCCC2)ccc1NC(C)=O	i	-1.1	18.4µM*	-9.4	u	i
COC(=O)CC1(C(=O)OC)Oc2ccc(Br)cc2C(=O)N1c1cccc(Cl)c1Cl (configuration not stated)	u	-5.0	u	-1.5	18.4µM*	5.17µM*
Cc1cc(C)cc(-n2c(SCC(=O)NCc3ccco3)nc3c([nH]c4ccccc43)c2=O)c1	i	x	x	x	x	i
O=S(=O)(Nc1cccc(S(=O)(=O)N2CCCC2)c1)c1ccc(Cl)cc1	i	-2.4	-0.6%	15.5	-14.1%	u
CCCS(=O)(=O)NC(=O)C1(C)CCCN(C(=O)c2cc(C(C)(C)C)nn2C)C1 (configuration not stated)	i	x	x	x	x	i
Cc1ccc([N+](=O)[O-])c(OCCCN2CCC(Cc3ccccc3)CC2)c1	i	-126.6*	-0.4%	-96.6*	u	i
O=C(Oc1ccc(Cl)c2cccnc12)c1ccco1	u	-7.4	7.31µM*	1.6	u	u
CCN(CC)c1ccc(/C=N/NC(=S)NC)c(O)c1	9.2µM*	7.7	1.3µM*	5.6	-4.9%	i
CCOC(=O)c1cccc(NS(=O)(=O)c2cc(Br)cc3c2N(C(=O)C2CC2)CC3)c1	20.6µM*	x	x	x	x	i
CCc1cc(=O)oc2cc(OCC(=O)NCc3ccccn3)ccc12	i	-1.9	u	-15.7	11.6µM*	i
NC(=O)c1ccc(SCC(=O)OCC(=O)NCc2cccs2)c([N+](=O)[O-])c1	i	-8.1	21.1%	-1.4	-1.0%	i
CC1(C)Oc2ccc3ccc(=O)oc3c2/C(=C/Nc2cccc(O)c2)C1=O	i	-14.3	11.6µM*	-1.8	u	u
CCOc1cccc(C2C(C(=O)c3ccco3)=C(O)C(=O)N2c2nnc(C)s2)c1 (configuration not stated)	i	-5.2	-4.5%	-4.4	5.8µM*	i
OCCCNc1ncnc2oc(-c3ccccc3)c(-c3ccccc3)c12	u	-17.7	u	-7.5	-6.2%	u
Cc1c(C(=O)N(C)CCC#N)oc2ccc(S(=O)(=O)N3CCOCC3)cc12	i	7.7	2.4%	10.3	u	i
Cc1ccc2c(=O)n3c(nc2c1)C(Cc1ccc(O)cc1)NC(=O)c1cc2ccccc2cc1-3 (configuration not stated)	16.4µM*	2.5	x	-5.3	x	u
CC1(C)Cc2c(C#N)c(SCCO)nc(N3CCOCC3)c2CO1	i	-4.5	11.9%	1.4	-8.6%	i
CN(CCCNC(=O)Cn1cccc1C(=O)c1ccccc1)C1CCCCC1	i	37.2	-1.8%	5.1	i[1.84 µM]	i
CNC(=O)c1cc2c(-c3ccccc3)nn(C)c2s1	i	8.3	17.3%	7.8	6.0%	i
COc1ccc(CC(=O)N2CCC(CCC(=O)Nc3ccccc3)CC2)cc1	x	0.8	23.1µM*	-22.7	21.0%	x
CCOC(=O)c1c(-c2ccc(C)cc2)csc1NC(=O)c1cc(=O)c2ccc(C)cc2o1	i	x	x	x	x	i
CCCCN(CCCC)C(=O)CSc1nnc2n(C)c(=O)c3c4c(sc3n12)CCCC4	u	26.8	-10.2%	6.1	1.0%	23.1µM*
Cc1nn2c(N3CCN(CCO)CC3)c3c(nc2c1-c1ccccc1)CCCC3	i	1.8	11.9%	-94.3*	u	i
COc1ccc(OC)c(CN2C(=O)c3ccccc3C2c2nnnn2-c2ccc3c(c2)OCCO3)c1 (configuration not stated)	4.61µM*	x	x	x	x	i
CC(C)=CC(O)C/C(C)=C/COc1ccc2ccc(=O)oc2c1 (configuration not stated)	5.8µM*	4.2	u	3.4	5.9%	13µM*

Bioassay records as filed in PubChem.
